An excerpt weighted towards active compounds, which were near 17% of everything screened.
TDP1 cell CPT: qHTS for Inhibitors of human tyrosyl-DNA phosphodiesterase 1 (TDP1): qHTS in cells in presence of CPT. Potency, µM (doses to about 46.2 µM), for inactives: at the top dose activity change, negative = growth inhibition, hits mostly inhibitors. 420,000 tested, 12% active. chicken DT40 Tdp1-/-;hTDP1 cells + 20 nM CPT, ATP luminescence, 48 h; also: % is scaled to controls: 0 for no effect and ±100 for the full control effect; nearly all actives have a fitted effect of over 55% in size
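Chicken DT40 Tdp1-/- cells stably complemented with human TDP1 were seeded at 400 cells/well in medium containing 20 nM camptothecin, exposed to pin-transferred compounds, and grown at 37 °C for at least 48 hr. Viability was read as ATP luminescence.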
ClpP mod: qHTS Assay for Activators of ClpP; ATP-dependent Clp protease proteolytic subunit (Bacillus subtilis (strain 168)), P80244; purified B. subtilis ClpP, FRET peptide cleavage, 20 min; Potency, µM (highest dose often 57.5 µM), inactives show at the top dose activity change, negative = active; 340,000 tested, 1.9% active; active = well fitted falling curve with a large enough effect; inconclusive = small, poorly fitted or top-dose-only effect; inactive = no such curve, though single readings can be large or run the other way; also: the source files actives as falling curves though it sought activators and does not explain the sign; nearly all actives have a fitted effect of over 65% in size
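FRET quenching reversal measured ClpP activation: 10 microg/mL B. subtilis ClpP at pH 8 with the FRET-FV decapeptide, read at 430 nm after 320 nm excitation. The 20-min minus 0-min signal was scaled between DMSO/no-enzyme wells and ADEP (5.8 microM final).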
TDP1 block: qHTS Assay for Inhibitors of Tyrosyl-DNA Phosphodiesterase (TDP1); recombinant TDP1, AlphaScreen DNA substrate cleavage; Potency, µM (series often up to 130 µM), for inactives: at the top dose activity change, negative = inhibition, most hits filed as inhibitors; 350,000 tested, 0.28% active; also: % is scaled to controls: 0 for no effect and ±100 for the full control effect; nearly all actives have a fitted effect of over 40% in size
Target sequence (Q9NUW8 whole entry, looked up): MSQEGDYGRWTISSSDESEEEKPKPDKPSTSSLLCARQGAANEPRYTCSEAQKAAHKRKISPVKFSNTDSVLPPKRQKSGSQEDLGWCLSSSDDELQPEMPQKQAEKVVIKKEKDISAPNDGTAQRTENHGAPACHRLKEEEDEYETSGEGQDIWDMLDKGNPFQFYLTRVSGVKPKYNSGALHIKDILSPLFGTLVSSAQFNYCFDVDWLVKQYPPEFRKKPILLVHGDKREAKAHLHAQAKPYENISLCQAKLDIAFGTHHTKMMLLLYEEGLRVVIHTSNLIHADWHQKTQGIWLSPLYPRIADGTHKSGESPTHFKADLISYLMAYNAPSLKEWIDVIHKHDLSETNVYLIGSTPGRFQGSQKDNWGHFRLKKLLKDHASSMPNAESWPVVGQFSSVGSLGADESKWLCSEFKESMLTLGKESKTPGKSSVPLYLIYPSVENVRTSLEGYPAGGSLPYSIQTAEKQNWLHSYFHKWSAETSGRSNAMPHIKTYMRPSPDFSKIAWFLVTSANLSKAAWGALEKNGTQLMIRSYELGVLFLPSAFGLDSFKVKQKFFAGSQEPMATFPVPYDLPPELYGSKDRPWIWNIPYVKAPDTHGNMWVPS
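Steps: enzyme plus compound, 15 min RT; add biotin/phosphotyrosine-FITC oligonucleotide (15 nM final), react 5 min; add donor/acceptor beads (10 ug/ml final), 10 min; read AlphaScreen. Tdp1 at 1 nM final.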
DT40 TDP1 no CPT: qHTS for Inhibitors of human tyrosyl-DNA phosphodiesterase 1 (TDP1): qHTS in cells in absence of CPT; AID 686978, 2013; Potency, µM (doses to about 46.2 µM), for the others: at the top dose activity change, negative = growth inhibition, hits mostly inhibitors; DT40 Tdp1-/- hTDP1 cells, no CPT, ATP luminescence, 48 h; 420,000 tested, 15% active; also: % is scaled to controls: 0 for no effect and ±100 for the full control effect; nearly all actives have a fitted effect of over 55% in size
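Growth kinetics read by CellTiter-Glo luminescence after ≥48 hr at 37 °C. Cells: DT40 Tdp1-/- stably carrying human TDP1, 400 per well, compound exposure in the absence of CPT (DMSO vehicle).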
Numbers without * were called inactive; u = inconclusive; x = no result shown; ! = a repeat was not active; [ ] = dose if it differs, or a comment. Unless noted, calls follow the shape of the dose curve; as a rule, active = well fitted curve in the direction sought with a large enough effect; inconclusive = small, poorly fitted or top-dose-only effect, or another doubt; inactive = no such curve, though single readings can be large; an effect the other way counts as inactive or inconclusive. Potency is read from the fitted curve at half-maximal effect.

SMILES | TDP1 cell CPT | ClpP mod | TDP1 block | DT40 TDP1 no CPT
Cc1ccc(N=C2C(=O)Nc3c(C)cccc32)cc1 | -5% | 3% | 7% | -22%
CCC(C)[C@H]1CNCCN1CCc1cccc(F)c1 (stereo not given in full) | -19% | -4% | -12% | -12%
COc1ccc(Cn2ncc3c4sc(C)cc4n(C)c3c2=O)cc1 | x | x | -3% | x
N/C(=N\c1nc2ccccc2o1)NC(=O)c1ccc(Cl)cc1 | u | -3% | -6% | -5%
Cc1c(CNCCCc2ccccc2)c(C(=O)O)c(C)n1Cc1ccccc1 | -20% | 1% | 8% | 2%
COCCN(C(=O)CSCc1ccccc1)c1c(N)n(Cc2ccccc2)c(=O)[nH]c1=O | 6% | -1% | 0% | -7%
COc1ccc(Cl)cc1C(=O)NCCS(=O)(=O)N1CCN(c2ccccc2OC)CC1 | u | -2% | -1% | 18µM*
COc1ccc(CN2[C@@H](CC(=O)O)c3ccccc3S2(=O)=O)cc1 | u | 1% | x | 2.8µM*!
CC1=C(C(=O)OCc2ccccc2)C(c2ccccc2OS(=O)(=O)c2ccc(C)cc2)NC(=O)N1CCCC(=O)O (stereo not given) | -28% | 0% | x | u
COc1ccc(Oc2ncc3nc(C)c(=O)n(C)c3n2)cc1 | 1% | x | x | -22%
COc1ccc(-c2cc(=O)n3[nH]cnc3n2)cc1 | 0% | -2% | 5% | -4%
C[C@H](NC(=O)c1ccco1)C(=O)NNC(=O)COc1cccc(C(F)(F)F)c1 | -22% | 2% | 0% | -15%
CCOC(=O)C1=C[C@@H](C(C)(C)C)N(S(=O)(=O)c2ccccc2C)[C@H]1c1ccc(Cl)cc1 | u | -2% | x | u
O=C(OCCN=C1NS(=O)(=O)c2ccccc21)c1ccccc1 | -13% | -2% | 0% | -19%
COc1ncc2nc(CCc3ccccc3)c(=O)n(Cc3cccs3)c2n1 | u | x | x | 21µM*
CCOC(=O)CSc1n[nH]c(NC(=O)NC(C)C)n1 | -18% | -2% | x | 8%
O=S(=O)(NCc1ccccc1)c1cccs1 | 0.082µM* | 14µM* | 1% | -43%
c1ccc(-c2cc3c(N4CCOCC4)ncnc3s2)cc1 | 16µM* | 28µM* | 4% | 15µM*
CCOc1ccc(CCNC(=O)CSc2cc(=O)n(CC)c3ccccc23)cc1OCC | u | 32µM* | 3% | u
COc1ccc(-c2nn(-c3ccccc3)cc2C(=O)O)cc1OC | 0% | 25µM* | -8% | 15%
Cc1cc(C)cc(C(=O)Nc2ccc(N3CCN(C(=O)c4ccco4)CC3)cc2)c1 | u | 9% | 4% | 16µM*
CCCN1CNc2c(c(=O)[nH]c(=S)n2CCc2c(Cl)cccc2Cl)C1 | 16µM* | -1% | 0% | 13µM*
CCc1nc2ccccc2c(=O)n1/N=C/c1ccc(Cl)cc1 | -30% | x | x | 16µM*
Clc1ccccc1CSc1nc(NCCc2ccccc2)c2ccccc2n1 | u | -3% | -4% | 13µM*
COc1ccc2nc(-n3c(O)c(C4=c5ccccc5=NC4=O)[nH]c3=S)sc2c1 | u | -3% | -8% | 23µM*
SMILES | TDP1 cell CPT | ClpP mod | TDP1 block | DT40 TDP1 no CPT
Cc1cccc(C)c1NC(=O)Nc1cccs1 | 18µM* | -3% | 5% | 18µM*
CCOP(=O)(OCC)C(Nc1ccccc1)c1ccc2c(c1)OCO2 (stereo not given) | 13µM* | 0% | 3% | u
Cc1ccc(C(=O)Nc2cc([N+](=O)[O-])ccc2F)s1 | -3% | 6% | 0% | -3%
COc1ccc(C2C(C#N)C(C#N)N3CCCN23)cc1 (stereo not given) | -11% | 32µM* | 2% | -14%
CCOC(=O)C1(CC2CC2)CCN(C(=O)c2cc(C)nc3ccc(CC)cc23)CC1 | 21µM* | x | 1% | 18µM*
CC(=O)OCC1OC(n2cnc3c(Cl)nc(Cl)nc32)C(OC(C)=O)C1OC(C)=O (stereo not given) | u | x | 16%[56.1 µM] | 21µM*
COc1ccc(NC(=O)c2cc(C3CCCCN3S(C)(=O)=O)on2)c(C)c1 (stereo not given) | -11% | -1% | x | -4%
CCn1cc(C(=O)NCCc2ccccc2)c(=O)c2cc(S(=O)(=O)N3CCc4ccccc4C3)ccc21 | u | -4% | 2% | 21µM*
CCC(=O)c1cc(-c2nc3ccccc3n2C)n(C)c1 | 2% | -2% | -3% | -8%
Cc1ncc2c(c1CNC(=O)c1ccc3c(c1)OCO3)CCN(C(=O)c1cc3ccccc3o1)C2 | 2%[9.04 µM] | x | x | u
COc1ccc(-c2csc3ncnc(N4CCN(S(=O)(=O)c5cccs5)CC4)c23)cc1 | u | -1% | -7% | u
Cc1cc(NC(=O)CCN2CCCCC2)ccc1Br | u | 1% | x | u
COc1cccc(/C=N\NC(=O)C2C(=O)NCC2c2ccccc2)c1O (stereo not given) | u | -3% | 0% | 23µM*
C=CCn1c(SCC(=O)N2CCc3ccccc3C2)nc2sc(CC)cc2c1=O | u | 20µM* | 5% | u
O=C(C[n+]1ccc(C(=O)c2ccccc2)cc1)Nc1cccc([N+](=O)[O-])c1 | 21µM* | 1% | x | 16µM*
CC1(C(=O)NS(=O)(=O)Cc2ccccc2)CCN1C(=O)C1(c2ccc(Cl)cc2)CCC1 (stereo not given) | u | 1% | x | -17%
COc1ccc(S(=O)(=O)N2CCOCC2)cc1NC(=O)C1CCCN1C(=O)c1cccs1 (stereo not given) | 0.26µM* | -6% | 0%[56.1 µM] | u
CNC1CCc2cc(OC)c(OC)c(OC)c2-c2ccc(OC)c(=O)cc21 (stereo not given) | x | x | 2% | x
CCOc1ccc2ccccc2c1/C=N/NC(=O)c1ccncc1 | 3% | -2% | 3% | -22%
CSc1ncc(C(=O)Nc2ccccc2C(F)(F)F)c(-c2ccccc2)n1 | -26% | -3% | 2% | -19%
COc1ccc(CCNC(=O)c2cc(-c3ccc(C)c(C)c3)nc3ccccc23)cc1OC | 10µM* | 6% | 5% | -81%
C=CCNC(=O)c1onc(CSc2cc(C)cc(C)c2)c1C(=O)NCC=C | u | -1% | -5% | 18µM*
CC(=O)c1cccc(NC(=O)CC2S/C(=N/N=C/c3cccs3)NC2=O)c1 (stereo not given) | -5% | 2% | -4% | 3%
CCOc1ccc(CSC2=NCCN2)cc1Cl | u | 0% | 0% | 15µM*
CC(=O)N/N=c1\sc2ccccc2n1C | 10% | x | 5% | 9%
FC(F)(F)Oc1ccccc1C(c1nnnn1Cc1ccccc1)N1CCN(C/C=C/c2ccccc2)CC1 (stereo not given) | u | -15% | x | u
